# Test results as given in publication PMC7862700, “An all-to-all approach to the identification of sequence-specific readers for epigenetic DNA modifications on cytosine”.
# Experiments:
# Experiment in all cases: DAPPL (digital affinity profiling via proximity ligation, sequencing); 10 mM Tris-HCl pH 7.5, 50 mM NaCl, 1 mM DTT, 4% glycerol, room temperature, 30 min; GST-TFs on glutathione beads, 16-mer random dsDNA library, 0.1% formaldehyde crosslink after washing; high values mean tight binding
# Details in all cases: protein: recombinant; tags: N-terminal GST; dsDNA, one strand shown
# [1] = target: ETV5 (Homo sapiens, UniProt P41161 1-510)
# Chain of ETV5 (P41161 whole entry, the tested form may be a part): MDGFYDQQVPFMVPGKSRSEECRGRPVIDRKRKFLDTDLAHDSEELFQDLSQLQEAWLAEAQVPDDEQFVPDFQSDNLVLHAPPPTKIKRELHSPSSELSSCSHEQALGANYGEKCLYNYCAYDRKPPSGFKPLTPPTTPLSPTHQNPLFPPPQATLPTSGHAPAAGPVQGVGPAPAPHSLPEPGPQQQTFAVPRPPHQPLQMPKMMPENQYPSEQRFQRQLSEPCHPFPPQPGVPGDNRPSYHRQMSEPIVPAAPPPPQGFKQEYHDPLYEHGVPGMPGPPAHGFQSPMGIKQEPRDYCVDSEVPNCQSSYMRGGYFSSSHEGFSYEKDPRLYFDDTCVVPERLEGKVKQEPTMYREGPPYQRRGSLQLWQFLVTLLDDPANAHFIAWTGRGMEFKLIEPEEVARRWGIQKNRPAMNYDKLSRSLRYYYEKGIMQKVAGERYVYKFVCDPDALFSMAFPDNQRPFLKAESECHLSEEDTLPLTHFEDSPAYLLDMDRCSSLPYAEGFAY
# Method in brief: (§1)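 The binding signal reported is, for every hexamer, its read frequency for a factor over its read frequency for the tag-only sample. Reads came from pools of yeast-expressed, GST-fused human transcription factors on glutathione beads, barcoded with DNA and mixed with that sample, which were incubated with 200 nmole of a random double-stranded 16-mer DNA library in Tris/NaCl/DTT/glycerol buffer at room temperature for 30 min. After washing, the pools were crosslinked with 0.1% formaldehyde, proximity-ligated with BsaI/T4 ligase for 1 h at 37 °C, PCR-amplified and sequenced on an Illumina NextSeq500.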
# [2] = target: ELF4 (Homo sapiens, UniProt Q99607 1-663)
# Chain of ELF4 (Q99607 whole entry): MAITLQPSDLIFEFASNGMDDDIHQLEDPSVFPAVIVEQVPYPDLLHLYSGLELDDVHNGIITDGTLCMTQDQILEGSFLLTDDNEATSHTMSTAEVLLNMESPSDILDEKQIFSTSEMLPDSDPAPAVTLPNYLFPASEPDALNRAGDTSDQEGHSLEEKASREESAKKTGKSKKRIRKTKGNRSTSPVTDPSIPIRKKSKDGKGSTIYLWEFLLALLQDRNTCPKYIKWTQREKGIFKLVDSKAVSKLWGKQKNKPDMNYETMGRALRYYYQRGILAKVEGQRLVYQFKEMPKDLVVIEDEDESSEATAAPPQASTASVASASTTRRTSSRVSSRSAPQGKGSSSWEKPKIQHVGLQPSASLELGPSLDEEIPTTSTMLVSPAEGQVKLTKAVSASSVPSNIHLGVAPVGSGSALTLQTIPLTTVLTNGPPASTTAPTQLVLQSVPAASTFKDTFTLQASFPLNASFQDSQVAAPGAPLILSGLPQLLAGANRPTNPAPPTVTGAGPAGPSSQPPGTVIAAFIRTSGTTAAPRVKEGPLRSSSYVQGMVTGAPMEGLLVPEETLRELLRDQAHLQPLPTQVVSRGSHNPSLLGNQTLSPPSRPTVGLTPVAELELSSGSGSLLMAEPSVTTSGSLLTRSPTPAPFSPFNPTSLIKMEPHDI
# Method in brief: as §1
# [3] = target: T1, ELF3 (Homo sapiens, UniProt P78545 1-371)
# T1 sequence: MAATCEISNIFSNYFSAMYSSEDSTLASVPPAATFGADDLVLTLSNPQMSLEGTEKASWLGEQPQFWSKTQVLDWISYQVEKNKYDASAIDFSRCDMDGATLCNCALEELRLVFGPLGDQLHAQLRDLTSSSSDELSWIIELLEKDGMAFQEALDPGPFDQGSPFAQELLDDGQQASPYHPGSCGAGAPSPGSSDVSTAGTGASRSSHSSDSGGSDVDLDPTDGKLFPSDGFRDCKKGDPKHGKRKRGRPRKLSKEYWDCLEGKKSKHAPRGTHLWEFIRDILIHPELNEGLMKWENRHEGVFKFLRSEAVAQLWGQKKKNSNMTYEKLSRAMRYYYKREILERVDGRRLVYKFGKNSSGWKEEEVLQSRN
# Method in brief: as §1
# [4] = target: T2, ETV7 (Homo sapiens, UniProt Q9Y603 1-341)
# T2 sequence: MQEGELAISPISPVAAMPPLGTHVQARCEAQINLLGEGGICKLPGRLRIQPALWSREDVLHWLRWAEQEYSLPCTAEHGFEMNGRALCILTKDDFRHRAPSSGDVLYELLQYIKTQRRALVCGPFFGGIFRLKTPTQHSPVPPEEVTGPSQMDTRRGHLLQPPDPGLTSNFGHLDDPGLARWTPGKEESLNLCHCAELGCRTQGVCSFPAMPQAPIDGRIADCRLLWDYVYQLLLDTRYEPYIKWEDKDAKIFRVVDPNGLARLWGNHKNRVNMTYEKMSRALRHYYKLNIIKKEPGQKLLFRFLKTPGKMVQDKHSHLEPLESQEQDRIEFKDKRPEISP
# Method in brief: as §1
sequence,measurement,setting,value
ACAAGA,binding signal,[1],"1.03 fold enrichment (6-mer frequency, TF over GST control)"
same,binding signal,[2],"1.03 fold enrichment (6-mer frequency, TF over GST control)"
same,binding signal,[3],"1.1 fold enrichment (6-mer frequency, TF over GST control)"
same,binding signal,[4],"1.02 fold enrichment (6-mer frequency, TF over GST control)"
